51 molecules from ChEMBL document CHEMBL3988442, “University of Dundee, Small-Polar-MMV Screening Library” (2021) can be followed below.

The campaign covered roughly 66,000 compounds. About 960 (1.5%) showed an effect of 50% or more. Only a selection was taken, and strong results are over-represented in it overall.

The subject of this assay is Trypanosoma brucei. Kind of assay: Trypanosoma brucei 72 hour study. The class given is functional, organism-based. Also noted: scale not given: in the data most compounds retested in dose-response had high values.

`COc1ccc(CN2CCc3ncnc(C4CC4)c3CC2)cc1.O=C(O)C(F)(F)F`: the “Percent Effect” value (30 µM, 30.03 µM) was -6.255%.

For `Cc1nc(C)n(CC2CCCCN2Cc2nc3ccccc3o2)n1` (configuration not stated), the “Percent Effect” value (30.3 µM, […]) was -29.61% and the “Percent Effect” value (10 mM, 10 mM as filed; unlikely as a test dose) is -25.93%.

For the molecule `Cc1cc(N2CCCC3(CN(C)C(=O)O3)C2)c2cc3c(cc2n1)OCO3` (configuration not stated), the “Percent Effect” value (30 µM, 30.03 µM) is recorded as -17.57%.

For the molecule `Cc1cc(N2CCCC(O)(CN(C)C)C2)c2cc3c(cc2n1)OCO3` (configuration not stated), the “Percent Effect” value (30 µM, 30.03 µM) is 17.65%.

As for `Cc1cc(N2CCC(O)(CN(C)C)C2)c2cc3c(cc2n1)OCO3` (configuration not stated), for the setting “30 µM, 30.03 µM”, the “Percent Effect” value was 101.2%.

As to `CN(C)C[C@H]1OC[C@@H]2CCN(S(=O)(=O)c3ccc(F)cc3)C[C@@H]21.O=C(O)C(F)(F)F`, the “Percent Effect” value (30 µM, 30.03 µM) is -20.07%.

Take `Cn1cncc1CN1CCC2(CC1)COCCN(S(C)(=O)=O)C2.O=C(O)C(F)(F)F`: the “Percent Effect” value (30.3 µM, […]) is on record as -5.891%.

For the molecule `O=C(O)C(F)(F)F.O=C1N(CC2CC2)CCC12CCN(c1ncccn1)CC2`, the “Percent Effect” value (30.3 µM, […]) is reported as -19.41%.

As to `Cc1nn(C)c(C)c1-c1cc(-c2cnn(C)c2C2CC2)c(C#N)c(N)n1`, where the note is “30.3 µM, […]”, the “Percent Effect” value is 20.75%.

In the case of `CCOC(=O)N1CC2(CCNCC2)c2cc(Cl)ccc21.Cl`, the “Percent Effect” value (30.3 µM, […]) is 80.77%.

For `Cl.c1ncc(-c2ccc(C3CNCCO3)nc2)cn1` (configuration not stated), the “Percent Effect” value (30.3 µM, […]) is on record as -18.07%.

For the molecule `COc1cccc(-c2cc(NCC(=O)O)nc3[nH]ccc23)n1`, the “Percent Effect” value (30.3 µM, […]) is reported as -16.38%.

With `CC(C)C[C@H](N)C(=O)N1CC2(CCNCC2)c2cc(Cl)ccc21.Cl.Cl`, the “Percent Effect” value (30.3 µM, […]) was found to be 46.04%.

Regarding `COc1cccc(CNc2cc(CO)ccc2Cl)c1`, under “30.3 µM, […]”, the “Percent Effect” value is reported as -53.68%.

With `CSc1ccc(CN2CCCC3(CNC(=O)c4ccccc4O3)C2)cc1` (configuration not stated), the “Percent Effect” value (30.3 µM, […]) was found to be 60.61%.

Consider `Cc1ccccc1N1CCN(c2nc(N(C)C)nc3c2CCNC3)CC1`, for which the “Percent Effect” value (30 µM, 30.03 µM) is on record as -31.91%.

As for `CN(C)C(=O)CN1C(=O)CCC12CCN(Cc1cccs1)CC2.O=C(O)C(F)(F)F`, the “Percent Effect” value (30.3 µM, […]) was determined as -53.05%.

As for `O=C(CCCn1ccnc1)NC1CCCN(c2ccccc2Cl)C1` (configuration not stated), where the note is “30 µM, 30.03 µM”, the “Percent Effect” value was -36.7%.

Turning to `Cc1cc(N(C)CCN(C)C)n2nc(C)cc2n1`, the “Percent Effect” value (30 µM, 30.03 µM) is listed as -1.745%.

As for `CCn1ccnc1C1CCN(Cc2cccc(C)n2)CC1`, the “Percent Effect” value (30 µM, 30.03 µM) is given as -34.54%.

Turning to `COc1cc(C(=O)N2C[C@H]3CC[C@@H]2CN(Cc2cscn2)C3)ccn1`, the “Percent Effect” value (30 µM, 30.03 µM) is on record as 1.07%.

Consider `CC(=O)Nc1nc(C(=O)NCCOc2ccccc2F)cs1`, for which the “Percent Effect” value (30.3 µM, […]) is reported as -41.52%.

Turning to `CC(C)CC(=O)N1CC(=O)c2sc(NC3CCCCC3)nc2C1`, the “Percent Effect” value (30.3 µM, […]) is -18.82%.

Turning to `CCCc1ccc(N2CCN(Cc3nc4ccccc4n3C)CC2)cc1`, the “Percent Effect” value (30 µM, 30.03 µM) worked out at 90.43%.

For the molecule `O=C(C1CCC1)N1CCC2(CCCN2CC2CC2)CC1.O=C(O)C(F)(F)F`, the “Percent Effect” value (30.3 µM, […]) is -53.73%.

For `CC1(C)CC(N(Cc2ccncc2)Cc2cccnc2)CC(C)(C)N1.O=C(O)CC(O)(CC(=O)O)C(=O)O`, the “Percent Effect” value (30.3 µM, […]) is on record as 3.133%.

For the molecule `Nc1ccc(C(=O)N2CCC(Oc3cccc(C(F)(F)F)c3)CC2)cn1`, where the note is “30.3 µM, […]”, the “Percent Effect” value is 54.87%.

For `Cc1cc(N2CCc3cncnc3C2)n2nc(C(F)(F)F)nc2n1`, the “Percent Effect” value (30 µM, 30.03 µM) came to -22.1%.

As to `CN(C)C(=O)COC[C@@H]1CC[C@H]2[C@H](CCN2c2ncccn2)O1.O=C(O)C(F)(F)F`, the “Percent Effect” value (30 µM, 30.03 µM) is on record as -8.509%.

On to `CN(C)C(=O)N1CCC2(CC1)CCN(Cc1ccccn1)C2=O.O=C(O)C(F)(F)F`, for which, for the setting “30 µM, 30.03 µM”, the “Percent Effect” value was 7.411%.

As for `Cn1ccc2c(C(=O)N3CCC(C(N)=O)CC3)cccc21`, where the note is “30 µM, 30.03 µM”, the “Percent Effect” value came out at 51.42%.

As for `Cl.O=S(=O)(N1CCCC1)N1C[C@@H](c2cccc(F)c2)[C@@H]2NCCCCC[C@H]21`, the “Percent Effect” value (30.3 µM, […]) is listed as -12.23%.

For the molecule `CC(C)(N)C(=O)N1CCC(c2nccnc2Oc2cccc(F)c2)CC1`, the “Percent Effect” value (30.3 µM, […]) is listed as 6.584%.

`CCC1CN(C)c2ccccc2CN1C(=O)CCn1cncn1` (configuration not stated): for the setting “30 µM, 30.03 µM”, the “Percent Effect” value is given as 12.6%.

On to `O=C1NCC2(CCCN(Cc3ccc(F)cc3)C2)Oc2ccccc21` (configuration not stated), for which the “Percent Effect” value (30.3 µM, […]) is 13.09%.

In the case of `Cn1cc(-c2ncc(C(=O)NCCCn3ccccc3=O)s2)cn1`, the “Percent Effect” value (30 µM, 30.03 µM) worked out at 73.43%.

As to `Cn1cc(C(=O)N2C[C@H]3C[C@H](Oc4ccccc4)C[C@H]3C2)cn1`, where the note is “30.3 µM, […]”, the “Percent Effect” value is 8.793%.

With `COCCO[C@H]1CCN(C(=O)NC2CC2)[C@H]1Cc1cnn(C)c1`, where the note is “30 µM, 30.03 µM”, the “Percent Effect” value was -38.19%.

For the molecule `COCCn1ccc2cc(NC(=O)COC)ccc21`, where the note is “30 µM, 30.03 µM”, the “Percent Effect” value was 51.21%.

As to `Cc1cnn(C2CN(Cc3nnc(C4CC4)o3)C2)c1`, the “Percent Effect” value (30.3 µM, […]) worked out at 93.44%.

Take `CCN1CCC2(C1)CN(S(=O)(=O)c1cn(C)cn1)C2.O=C(O)C(F)(F)F.O=C(O)C(F)(F)F`: the “Percent Effect” value (30.3 µM, […]) is listed as -6.671%.

As for `COCCN1CCC2(CC1)CCN(Cc1ccccn1)CC2.O=C(O)C(F)(F)F.O=C(O)C(F)(F)F`, the “Percent Effect” value (30.3 µM, […]) is listed as -12.12%.

As for `N#Cc1cccc(CN2CC[C@@H]3[C@@H]2CC(=O)N3Cc2cccnc2)c1.O=C(O)C(F)(F)F.O=C(O)C(F)(F)F`, the “Percent Effect” value (30 µM, 30.03 µM) is reported as -2.932%.

Regarding `COc1ccc(-c2c[nH]c([C@@H]3COCCN3)n2)cc1`, the “Percent Effect” value (30 µM, 30.03 µM) was -38.08%.

As for `NCC1CN(C(=O)Cn2ncc(N3CCCCC3)cc2=O)CCO1` (configuration not stated), under “30.3 µM, […]”, the “Percent Effect” value is on record as 7.872%.

For `COCCN1CCC(CNC(=O)C2(c3ccccc3)CCOCC2)C1` (configuration not stated), where the note is “30.3 µM, […]”, the “Percent Effect” value is reported as -10.94%.

With `CSc1ccc(-c2nc(CN3C[C@@H](C)NC[C@@H]3C)c(C)o2)cc1`, for the setting “30.3 µM, […]”, the “Percent Effect” value was found to be 65.6%.

Take `Cc1cc(NC(=O)c2ccc(CN3CC[C@H](O)C3)cc2)ccc1F`: under “30.3 µM, […]”, the “Percent Effect” value is listed as 41.32%.

Turning to `CC(=O)c1ccc(NC(=O)c2ccc3c(c2)C2(CCCCC2)CN3)cc1.O=C(O)C(F)(F)F`, the “Percent Effect” value (30.3 µM, […]) came out at -13.93%.

For the molecule `Cl.Cl.O=C(NCc1cncc2c1CCN(C1CCOC1)C2)c1ccco1` (configuration not stated), the “Percent Effect” value (30.3 µM, […]) was determined as -14.18%.

Consider `CCCN(CCC)c1ncc(S(=O)(=O)c2ccc(C)cc2)c(N)n1`, for which the “Percent Effect” value (30.3 µM, […]) was 0.2073%.
